Cav3 T inh = inhibitors of human Cav3.2 T-type calcium channel | Cav3.2-expressing cells, Fluo-4 calcium fluorescence FDSS; stronger effect = lower value | 100,000 tested, 4% active | B-score at 10 µM;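 active = single-dose well whose peak fluorescence ratio is a statistical outlier from its plate by either plate-standardised score or position-corrected B-score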
Target sequence (O95180 whole entry, looked up): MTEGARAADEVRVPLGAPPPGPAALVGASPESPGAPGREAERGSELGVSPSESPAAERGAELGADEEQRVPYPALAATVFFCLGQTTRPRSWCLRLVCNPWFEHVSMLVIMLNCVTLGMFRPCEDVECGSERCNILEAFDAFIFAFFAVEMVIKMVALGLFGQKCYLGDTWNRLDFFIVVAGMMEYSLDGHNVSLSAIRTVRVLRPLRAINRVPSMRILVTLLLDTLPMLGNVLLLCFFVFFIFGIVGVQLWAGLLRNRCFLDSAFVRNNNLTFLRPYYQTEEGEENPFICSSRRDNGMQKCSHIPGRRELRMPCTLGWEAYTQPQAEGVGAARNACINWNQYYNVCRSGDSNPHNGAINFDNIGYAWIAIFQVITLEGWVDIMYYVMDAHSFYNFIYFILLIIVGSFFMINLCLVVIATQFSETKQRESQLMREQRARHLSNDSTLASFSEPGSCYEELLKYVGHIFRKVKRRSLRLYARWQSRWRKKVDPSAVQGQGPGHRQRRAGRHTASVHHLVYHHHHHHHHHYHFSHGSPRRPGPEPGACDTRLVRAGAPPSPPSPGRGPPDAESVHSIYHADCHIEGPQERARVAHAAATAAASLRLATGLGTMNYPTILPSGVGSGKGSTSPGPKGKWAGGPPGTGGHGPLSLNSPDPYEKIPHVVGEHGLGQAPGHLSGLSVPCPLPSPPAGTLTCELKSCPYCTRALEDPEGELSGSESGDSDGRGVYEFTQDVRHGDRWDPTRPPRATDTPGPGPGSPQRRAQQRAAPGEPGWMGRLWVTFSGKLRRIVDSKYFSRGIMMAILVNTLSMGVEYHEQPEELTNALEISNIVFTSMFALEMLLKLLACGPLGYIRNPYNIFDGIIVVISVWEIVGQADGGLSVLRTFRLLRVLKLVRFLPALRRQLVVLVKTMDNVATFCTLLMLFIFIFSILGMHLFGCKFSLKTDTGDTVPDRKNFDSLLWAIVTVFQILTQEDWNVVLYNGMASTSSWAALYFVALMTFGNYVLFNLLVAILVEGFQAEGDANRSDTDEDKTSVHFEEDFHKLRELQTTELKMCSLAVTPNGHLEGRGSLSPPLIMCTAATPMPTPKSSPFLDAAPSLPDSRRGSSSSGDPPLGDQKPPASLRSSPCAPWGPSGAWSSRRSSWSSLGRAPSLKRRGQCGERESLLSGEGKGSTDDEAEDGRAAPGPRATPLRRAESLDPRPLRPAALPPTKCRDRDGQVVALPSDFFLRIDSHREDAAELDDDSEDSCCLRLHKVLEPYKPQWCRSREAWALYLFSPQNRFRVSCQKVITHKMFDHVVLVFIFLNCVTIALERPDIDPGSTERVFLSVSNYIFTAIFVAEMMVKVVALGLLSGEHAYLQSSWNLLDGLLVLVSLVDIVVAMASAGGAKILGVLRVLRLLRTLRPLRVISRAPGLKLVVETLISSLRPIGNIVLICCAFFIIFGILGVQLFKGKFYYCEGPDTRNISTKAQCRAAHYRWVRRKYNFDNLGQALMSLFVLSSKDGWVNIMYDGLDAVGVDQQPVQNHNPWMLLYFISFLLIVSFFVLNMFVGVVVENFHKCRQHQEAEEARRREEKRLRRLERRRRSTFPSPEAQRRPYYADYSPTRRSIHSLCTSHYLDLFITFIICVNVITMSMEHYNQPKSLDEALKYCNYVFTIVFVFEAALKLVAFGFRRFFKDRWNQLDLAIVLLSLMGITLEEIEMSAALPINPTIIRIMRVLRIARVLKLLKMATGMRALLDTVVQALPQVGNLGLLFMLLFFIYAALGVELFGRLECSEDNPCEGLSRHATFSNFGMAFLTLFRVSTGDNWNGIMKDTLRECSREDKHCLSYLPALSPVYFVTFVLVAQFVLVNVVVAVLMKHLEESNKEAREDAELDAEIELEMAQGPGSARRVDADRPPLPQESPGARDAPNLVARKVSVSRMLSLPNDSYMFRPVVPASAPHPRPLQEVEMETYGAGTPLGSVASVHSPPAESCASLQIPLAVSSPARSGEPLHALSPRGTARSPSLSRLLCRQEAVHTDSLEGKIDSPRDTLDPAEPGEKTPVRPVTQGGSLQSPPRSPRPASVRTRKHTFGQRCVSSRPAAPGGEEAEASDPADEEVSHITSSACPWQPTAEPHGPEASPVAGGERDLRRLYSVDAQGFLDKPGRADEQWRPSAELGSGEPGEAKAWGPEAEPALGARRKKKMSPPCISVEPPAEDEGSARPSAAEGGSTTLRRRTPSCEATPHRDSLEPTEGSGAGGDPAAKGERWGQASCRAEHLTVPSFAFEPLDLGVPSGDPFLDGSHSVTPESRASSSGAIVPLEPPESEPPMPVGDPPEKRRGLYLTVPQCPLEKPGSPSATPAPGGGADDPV
IL1B NFkB pot = enhances IL-1B driven NFkB nuclear translocation; activation, % at 2 µM; HUVEC IL-1B NFkB p65 nuclear translocation imaging; 94,000 tested, 0.3% active;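 active = activation above 40%, about the mean plus 3 SD, also judged a hit on visual image review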;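 also: percent activation is computed from the nuclear over cytoplasmic p65 intensity ratio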
IL1B NFkB inh = blocks IL-1B driven NFkB nuclear translocation in HUVEC cells; HUVEC IL-1B NFkB p65 nuclear translocation imaging; inhibition, % at 2 µM; 94,000 tested, 0.43% active;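 active = inhibition above about 30% together with a positive call from visual inspection of the well image, limit read from the data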;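 also: nuclear over cytoplasmic p65 intensity ratio measured by imaging; 0% = IL-1B stimulated DMSO wells and 100% = unstimulated DMSO wells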
IL1B cytotox = toxic to HUVEC cells under IL-1B stimulation | HUVEC cell count loss, Hoechst imaging, IL-1B stimulated | cell count reduction, % at 2 µM | 94,000 tested, 0.41% active | AID 845;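 active = cell count reduction more than 3 SD above the screen-wide mean, cut at about 70% in these data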;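 also: normalized per plate to untreated control cells as the no-loss baseline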
* = called active by the depositor. An excerpt weighted towards active compounds, which were near 4.4% of everything screened.

How did COc1ccc(N2CCN(C(=O)CN(Cc3ccccc3)S(C)(=O)=O)CC2)cc1 do in these assays?
Cav3 T inh: -0.21; IL1B NFkB pot: 0; IL1B NFkB inh: 0; IL1B cytotox: -71

Results for CCn1c(CSc2nnc(-c3ccc4c(c3)OCO4)o2)nc2cc(S(=O)(=O)N(C)C)ccc21 ?
Cav3 T inh: 2.2

Results for O=S(=O)(c1ccc2c(c1)OCCO2)N1CCN(Cc2ccc3c(c2)OCO3)CC1 ?
Cav3 T inh: -0.16; IL1B NFkB pot: 4; IL1B NFkB inh: -4; IL1B cytotox: -7

How did CCOc1ccc(N(CC(=O)N2CC=C(c3ccccc3)CC2)S(=O)(=O)c2c(C)noc2C)cc1 do in these assays?
Cav3 T inh: -4.8*; IL1B NFkB pot: -8; IL1B NFkB inh: 8; IL1B cytotox: -2

How did COc1cc(CNC2CCC(C)C2)cc(OC)c1 (stereo not drawn) do in these assays?
Cav3 T inh: -0.8; IL1B NFkB pot: 10; IL1B NFkB inh: -10; IL1B cytotox: 89*

How did COc1ccc(-n2c(Cc3cccn3C)nnc2SCC(=O)NCCc2ccccc2)cc1 do in these assays?
Cav3 T inh: -1.8

Results for CC1(C)NC(=O)N(CCCSc2ccc(Cl)cc2)C1=O ?
Cav3 T inh: 0.49

Results for O=C(Nc1cnc2ccccc2c1)C1COc2ccccc2O1 (stereo not drawn) ?
Cav3 T inh: -12*; IL1B NFkB pot: 12; IL1B NFkB inh: -12; IL1B cytotox: 9

What do the screens show for `COc1ccc(CNc2oc(COc3ccc(Cl)cc3)nc2C#N)cc1`?
Cav3 T inh: -4.4*; IL1B NFkB pot: -8; IL1B NFkB inh: 8; IL1B cytotox: 7

What do the screens show for `COCC(=O)Nc1cccc2ccccc12`?
Cav3 T inh: 0.11; IL1B NFkB pot: -11; IL1B NFkB inh: 11; IL1B cytotox: 26

What do the screens show for `C=CCOC(=O)C1=C[C@@H](c2cn(C(C)=O)c3ccccc23)C[C@@H](OCc2ccc(CO)cc2)O1`?
Cav3 T inh: -0.61

Results for COc1ccc(OCc2nnc(SCC(=O)N3c4ccccc4Sc4ccc(Cl)cc43)o2)cc1 ?
Cav3 T inh: -4.4*; IL1B NFkB pot: 15; IL1B NFkB inh: -15; IL1B cytotox: -30

How did CCOC(=O)c1ccc(Nc2nc(-c3cccnc3)nc3ccccc23)cc1 do in these assays?
Cav3 T inh: 0.0093; IL1B NFkB pot: 18; IL1B NFkB inh: -18; IL1B cytotox: 86*

Results for CCC(c1nnc(SCC(=O)Nc2nnc(-c3ccccc3)o2)n1Cc1ccccc1)N(C)C (stereo not drawn) ?
Cav3 T inh: 0.9; IL1B NFkB pot: 31; IL1B NFkB inh: -31; IL1B cytotox: -16

How did C#CCOCCOCCOCCNc1nc(N2CCN(C(=O)C(Cc3ccc(O)cc3)n3cc(C(N)CC(C)C)nn3)CC2)nc(N2CCN(C(=O)C(Cc3cc4ccccc4[nH]3)n3cc(C(N)Cc4ccc(O)cc4)nn3)CC2)n1 (stereo not drawn) do in these assays?
Cav3 T inh: 0.88

How did CC(C)OC(=O)CCC/C=C\C[C@@H]1[C@@H](CC[C@@H](O)CCc2ccccc2)[C@H](O)C[C@@H]1O do in these assays?
Cav3 T inh: -4

Results for CCN(CC)S(=O)(=O)c1cc(C(=O)Nc2ccc(Cl)cn2)ccc1C ?
Cav3 T inh: -4.3*

Results for COc1cc(C)c(C(=O)Oc2cc(C)c(C(=O)O)c(O)c2C)c(OC)c1C ?
Cav3 T inh: -4.4*

What do the screens show for `COC(=O)Nc1ccc(=O)n(Cc2c(Cl)cccc2Cl)c1`?
Cav3 T inh: 0.14; IL1B NFkB pot: -9; IL1B NFkB inh: 9; IL1B cytotox: -54

How did C=CCc1ccc(O)c(-c2ccc(O)c(CC=C)c2)c1 do in these assays?
Cav3 T inh: -5.4*

How did C/C(=C\c1ccccc1)CN1CCC(C(=O)N2CCC(C)CC2)CC1 do in these assays?
Cav3 T inh: 1.5; IL1B NFkB pot: 46*; IL1B NFkB inh: -46; IL1B cytotox: -15

Results for Cc1cc(NC(=O)C(C)C)ncc1NC(=O)CCc1ccccc1 ?
Cav3 T inh: -0.29; IL1B NFkB pot: 0; IL1B NFkB inh: 0; IL1B cytotox: 14

What do the screens show for `O=C(NCc1ccc2c(c1)OCO2)c1ccc2c(c1)S(=O)(=O)c1ccccc1C2=O`?
Cav3 T inh: -1.2

Results for CC(C)(C)c1nc2ccccc2[nH]1 ?
Cav3 T inh: 0.53; IL1B NFkB pot: 48*; IL1B NFkB inh: -48; IL1B cytotox: -9

Results for CCCCC1(C)Nc2ccccc2-c2nc3ccccc3n21 (stereo not drawn) ?
Cav3 T inh: -4.9*; IL1B NFkB pot: -9; IL1B NFkB inh: 9; IL1B cytotox: -16

Assay outcomes as filed in PubChem.
